RE007 growth inh = less growth of the S. pombe RE007 Vpr strain. S. pombe RE007 Vpr strain, BacTiter-Glo ATP luminescence, 24 h. Potency, µM (doses to about 92.2 µM), usual class: inhibitors. 360,000 compounds, 0.21% hits. AID 651644; active = well fitted falling curve with a large enough effect; inconclusive = small, poorly fitted or top-dose-only effect; inactive = no such curve, though single readings can be large or run the other way; also: nearly all actives have a fitted effect of over 50% in size
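Fission yeast RE007 carrying one integrated HIV-1 vpr copy, seeded at OD 0.01 in PMG+AL medium with 23 nL pinned compound. Grown 24 h at 30 degrees; viability read by BacTiter-Glo luminescence after 5 min.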
Sm TGR inh = blocks Schistosoma mansoni thioredoxin glutathione reductase. 360,000 compounds, 3% hits. Potency, µM (top dose mostly 114 µM), actives largely listed as inhibitors. purified TGR, DTNB reduction, TNB absorbance 405 nm. Q962Y6; also: nearly all actives have a fitted effect of over 60% in size
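Kinetic colorimetric format: TGR-catalysed, NADPH-driven DTNB reduction monitored via TNB absorbance. Enzyme dispensed at 20 nM; compound exposure 15 min at room temperature before reaction start.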
FMDV inh = blocks foot and mouth disease virus; FMDV antiviral cell-based qHTS; Potency, µM (top dose mostly 57.9 µM), usual class: inhibitors; 410,000 compounds, 1.2% hits; calls by dose curve; tested in HEK293T cells; also: read-out not given here; nearly all actives have a fitted effect of over 45% in size
TbPYK inhibitor = inhibitors of Trypanosoma brucei pyruvate kinase. 410,000 compounds, 0.12% hits. Potency, µM (top dose mostly 76.8 µM), actives largely listed as inhibitors. AID 624173. TbPYK enzyme, Kinase-Glo Plus ATP luminescence, 45 min; also: nearly all actives have a fitted effect of over 50% in size
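Screened from lowest to highest concentration, compounds were pinned into TbPYK/substrate mixtures, and ADP (130 uM final) was added. Plates sat at room temperature for 45 min prior to Kinase-Glo Plus detection by luminescence.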
Hits are given with their value; i = inactive; ? = inconclusive; nt = no result given; [ ] = dose if it differs, or a comment. The list is not random: actives were taken first. Their share in the collection is about 3.7%. Unless noted, calls follow the shape of the dose curve; as a rule, active = well fitted curve in the direction sought with a large enough effect; inconclusive = small, poorly fitted or top-dose-only effect, or another doubt; inactive = no such curve, though single readings can be large; an effect the other way counts as inactive or inconclusive.

SMILES	RE007 growth inh	Sm TGR inh	FMDV inh	TbPYK inhibitor
Cc1nn(CCc2n[nH]c(=S)n2C2CCCCC2)c(C)c1Br	i	i	i	13µM
Cc1c(Cl)sn(-c2ccc(Cl)cc2)c1=O	1µM	3.5µM	?	4.5µM
O=C(NCC1CC1)c1ccc(Nc2nc3ccc(Br)cc3[nH]2)cc1	i	3.5µM	i	?
Cc1oc(CC(C)C)cc1C(N)=O	i	i	i	i
CC(C)(C)C1c2[nH]c3ccccc3c2CCN1CCCn1cccn1 (centres undefined)	i	40µM	i	i
Cc1cc(C)nc(-n2nc(C)c3c2N(Cc2ccccc2)C(=O)CC3c2ccc(Cl)cc2)n1 (centres undefined)	nt	i	i	i
O=C(NC1CC(=O)N(c2cccc(F)c2)C1)C1CCCC1 (centres undefined)	nt	i	i	i
C=C1c2cccc(O)c2C(O)=C2C(=O)[C@]3(O)C(O)=C(C(N)=O)C(=O)[C@@H](N(C)C)[C@@H]3[C@@H](O)[C@H]12	i	35µM	i	?
Cc1ccc(-c2cc(C(=O)Nc3ccccn3)c3ccccc3n2)o1	i	18µM	i	i
CCn1ccnc1CN1CCC(n2nccc2NC(=O)c2ccccc2OC)CC1	i	i	10µM	i
CCN(CC)Cc1ccc(NC(=O)c2sc3cc(Cl)ccc3c2Cl)cc1	28.2µM	i	?	i
Cc1cc(C(=O)O)ccc1N=Cc1c(O)ccc2ccccc12	i	50µM	i	i
CCOc1ccc(NC(=O)c2c(C)nn(-c3ccc(F)cc3)c2-n2cccc2)cc1	nt	i	i	i
Cc1ccc(C2(C)CC(C)(C)N(C(=O)CSc3nnc(C)s3)c3ccccc32)cc1 (centres undefined)	i	i	?	i
Cc1ccc(NC(=O)Cn2nc(C(=O)O)c3ccccc3c2=O)cc1S(=O)(=O)N1CCCCC1	i	nt	39.8µM	i
CCOP(=O)(Cc1ccccc1)OCC	i	i	i	i
O=c1cc(O)n(-c2ccccc2)c(=S)[nH]1	i	2µM	i	?
C=CC(O)(C#CCN(CC)CC)c1ccccc1 (centres undefined)	i	45µM	i	i
CCOc1ccc(N2CC(C(=O)NCC(=O)Nc3ccc(F)c(F)c3F)CC2=O)cc1 (centres undefined)	i	31.6µM	i	i
O=C(CC(c1ccco1)C1CCCCC1=O)c1ccco1 (centres undefined)	i	50.1µM	i	i
Cc1ccc(S(=O)(=O)Nc2cc(C(C)C)c(O)cc2C)cc1	i	i	i	i
O=C1C(=O)c2cccnc2-c2ncccc21	?	nt	4µM	i
COc1ccccc1NC(=O)C1C2C=CC(O2)C1C(=O)O (centres undefined)	nt	40µM	nt	nt
CCOC(=O)c1c(C)n(C)c2ccc(OCC(O)Cn3c(C)nc4ccccc43)cc12 (centres undefined)	i	i	18µM	i
COc1ccccc1N1C(=O)CC(Sc2n[nH]c(-c3cccc(C)c3)n2)C1=O (centres undefined)	i	0.63µM	i	?
SMILES	RE007 growth inh	Sm TGR inh	FMDV inh	TbPYK inhibitor
CC(=O)OCC(=O)Nc1cc(C#N)cc(NC(=O)COC(C)=O)c1Cl	nt	nt	nt	i
CCc1ccc(Oc2c(C(F)(F)F)oc3c(CN4CCN(C)CC4)c(O)ccc3c2=O)cc1	nt	i	i	i
O=S(=O)(/C=C/c1ccccc1)N1CCC(n2c(C3CCCO3)nc3cccnc32)CC1 (centres undefined)	nt	nt	i	nt
COc1ccccc1-n1c(CCn2nc(C)c(Br)c2C)n[nH]c1=S	i	i	i	3.5µM
O=C(c1cccs1)c1no[n+]([O-])c1C(=O)c1cccs1	28µM	0.1µM	16µM	i
CC(=O)Nc1ccc(OCC(O)Cn2c3ccccc3c3ccccc32)c(C)c1 (centres undefined)	i	i	22.4µM	i
COc1ccc(C(=O)c2no[n+]([O-])c2C(=O)c2ccc(OC)cc2)cc1	?	0.35µM	40µM	i
Fc1ccc(-c2noc3ncnc(NCCc4ccccc4)c23)cc1	nt	i	?	i
CCc1ccc(OC(=O)CSc2nnc(-c3ccc(OC)c(OC)c3)o2)cc1	nt	i	i	i
CSc1ccc2cc(CNCc3ccccc3F)c(N3CCCC(CO)C3)nc2c1 (centres undefined)	nt	nt	i	nt
CCOP(=O)(Cc1ccc(C#N)o1)OCC	i	i	i	i
N#Cc1c(SCC(=O)Nc2nncs2)sc2c(O)cc(=O)[nH]c12	i	35µM	i	i
CN1C(=O)N(CC(=O)N2CCN(S(=O)(=O)c3ccc4c(c3)CCC4)CC2)C(=O)C12CCCCC2	i	i	i	i
O=C(Nc1ccc2oc(-c3cccnc3)nc2c1)c1ccc(Br)o1	i	28µM	i	i
Cc1ccc2nc(C(Cl)(Cl)Cl)nc(N/N=C/c3ccncc3)c2c1	i	i	i	i
Cc1cccc(N2C(=O)CC(Sc3ncn[nH]3)C2=O)c1 (centres undefined)	?	7.1µM	i	i
Cc1ccc(S(=O)(=O)/N=C2/C=C(Sc3ncn[nH]3)C(=O)c3ccccc32)c(C)c1	nt	0.631µM	nt	nt
Cn1c(-c2ccncc2)nc2cc(C(=O)N[C@H]3CCCCNC3=O)cc(NC(=O)C3CCC3)c21	nt	nt	i	nt
Oc1ccc2ccccc2c1C=NC12CN3CCN(CN(C3)C1)C2	i	45µM	?	i
OCCCn1c(-c2ccc(F)cc2)csc1=Nc1ccc(F)cc1	nt	i	i	i
CC1=NN(c2ccccc2)C(=O)/C1=C/c1c(O)[nH]c(=S)[nH]c1=O	i	8.9µM	?	i
O=C(NC[C@@H]1CCCN2CCCC[C@H]12)c1cnn(-c2nccc(-c3cc4ccccc4o3)n2)c1C1CC1	nt	nt	i	nt
Cc1ccc(N2CCN(Cc3nnc(-c4ccccc4F)o3)CC2)c(C)c1	nt	?	i	i
CCOC(=O)c1ccc(NC(=O)C2C3C=CC(O3)C2C(=O)O)cc1 (centres undefined)	nt	56µM	nt	nt
COc1ccc(-c2csc(=NCCO)n2-c2ccccc2)cc1	i	i	18µM	i
SMILES	RE007 growth inh	Sm TGR inh	FMDV inh	TbPYK inhibitor
CC(C)(S)C(=O)N[C@H](CS)C(=O)O	nt	nt	nt	i
CN1CCN(/N=C/c2nc(-c3ccc(Cl)cc3)n3ccccc23)CC1	i	?	i	i
O=C1CC(=O)CC(c2ccccc2)C1	i	i	i	i
O=c1c(C(c2ccc(Cl)cc2)c2c(O)nc3n(c2=O)CCS3)c(O)nc2n1CCS2	i	i	i	i
Cc1ccc(C)c(NC(=O)c2nc(S(=O)(=O)Cc3ccc(F)cc3)ncc2Cl)c1	nt	2.5µM	28µM	i
Cc1cc(C)nc(NS(=O)(=O)c2ccc(NS(=O)(=O)c3ccccc3)cc2)n1	i	i	nt	i

Assay outcomes deposited in PubChem by National Center for Advancing Translational Sciences (NCATS).
